Bioassay records: PubChem, Broad Institute
Pf_Dd2_inh: blocks growth of Plasmodium falciparum Dd2 parasites | P. falciparum Dd2 growth, SYBR Green, 72 h; hits give low values | 94,000 tested, 2.3% active | AID 1159554 | activity change, % at 10 µM; in the data active means activity change below about -80%; inconclusive means no clear call, values can overlap the other calls
T_cruzi_growth-1: inhibitors of T. cruzi proliferation. T. cruzi beta-gal in NIH3T3, GalScreen luminescence, 90 h. inhibition, % at 8.34 µM. 77,000 tested, 5.9% active. AID 624255;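 active means mean inhibition above about 93%, with at least 55% of replicates each passing it, limit read from the data, passing the limit was not always enough; inconclusive means only one of those two conditions holds; inactive means neither condition holds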
C_diff_HTS: blocks growth of Clostridium difficile; growth activity, negative = inhibition, % at 16 µg/mL (by protocol); Clostridium difficile clinical isolate growth, OD600, 24 h; hits give low values; 86,000 tested, 0.25% active;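 active means mean growth activity at or below -80% and every replicate also at or below -80%; inconclusive means mean at or below -80% but some replicate above -80%; inactive means mean growth activity above -80%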;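 further: 0% = DMSO wells and -100% = levofloxacin 16 µg/mL wells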
T_cruzi_growth-2: blocks T. cruzi growth in NIH3T3 host cells; shares compounds with T_cruzi_growth-1; T. cruzi beta-gal in NIH3T3, GalScreen luminescence, 90 h; inhibition, % at 8.35 µM; 5,600 tested, 72% active; AID 651739;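 active means mean replicate inhibition above about 95% and at least 55% of replicates individually reaching it, limit read from the data; inconclusive means only one of the two criteria is met; inactive means neither criterion is met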
T_cruzi_growth-3: inhibitors of T. cruzi proliferation; inhibition, % at 2.09 µM; shares compounds with T_cruzi_growth-1; T. cruzi beta-gal in NIH3T3, GalScreen luminescence, 90 h; 5,600 tested, 21% active;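 active means mean inhibition above about 95%, with at least 55% of replicates also reaching it, limit read from the data; inconclusive means meets just one of the two conditions; inactive means meets neither condition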;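 further: plate controls were neutral control median for no effect and positive control median for full effect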
3T3_cytotox: kills mouse NIH/3T3 fibroblasts | NIH/3T3 viability, CellTiter-Glo ATP luminescence, 90 h | cytotoxicity (signal decrease), % at 8.35 µM | shares compounds with T_cruzi_growth-1 | 5,600 tested, 14% active;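 active means mean signal decrease across replicates above about 35% based on untreated-well scatter, with enough replicates individually passing, limit read from the data; inconclusive means no rule stated though some were filed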;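 further: 0% = median of neutral control wells and 100% = median of positive control wells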
3T3_cytotox_2: NIH/3T3 (mouse) viability loss; inhibition, % at 24.9 µM; 5,600 tested, 56% active; AID 651744; shares compounds with T_cruzi_growth-1; NIH/3T3 viability, CellTiter-Glo ATP luminescence, 90 h;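 active means mean loss of cell viability signal at or above a set limit, and enough replicates individually reaching it; inconclusive means meets only the mean limit or only the replicate share; inactive means meets neither condition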;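 further: 0% = median of neutral control wells and 100% = median of positive control wells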
An asterisk follows results filed as active; ? = inconclusive; nt = no result given. Sampled rows, rich in hits. Any-hit rate of the full collection: about 6.7%.

SMILES Pf_Dd2_inh T_cruzi_growth-1 C_diff_HTS T_cruzi_growth-2 T_cruzi_growth-3 3T3_cytotox 3T3_cytotox_2
O=C(NCC(F)(F)F)[C@H]1[C@H](CO)[C@H]2Cn3c(cccc3=O)[C@H]2N1C(=O)c1ccccc1F nt -6.0 -1.6 nt nt nt nt
Cc1noc(C)c1NC(=O)Nc1ccc2c(c1)C(=O)N(C)[C@H]1CC[C@@H](CC(=O)N[C@@H]3CCN(Cc4ccccc4)C3)O[C@@H]1CO2 -13.9 -11.1 -8.5 nt nt nt nt
COc1ccccc1-c1ccc2c(c1)O[C@@H](CN(C)S(=O)(=O)c1ccc(C)cc1)[C@@H](C)CN([C@H](C)CO)S2(=O)=O -46.4 126.3* 10.7 102.7* 86.8 23.7 36.6*
COc1cccc(NC(=O)N(C)C[C@H]2Oc3cc(C#Cc4ccc(F)cc4)ccc3S(=O)(=O)N([C@H](C)CO)C[C@@H]2C)c1 -66.7 94.4* 1.4 102.1* 80.6 -10.3 5.1
C[C@@H]1CN([C@H](C)CO)C(=O)c2cc(NC(=O)Nc3ccc(C(F)(F)F)cc3)ccc2O[C@@H](C)CCCCO[C@H]1CN(C)Cc1ccc(C(F)(F)F)cc1 ? 83.8 25.6 nt nt nt nt
COc1cccc(CN2CCC3(CC2)CN(C(=O)Nc2ccc(F)cc2)[C@H](CO)c2c3c3ccc(OC)cc3n2C)c1 -34.6 nt 52.0 nt nt nt nt
C[C@@H]1CCCCO[C@@H](CN(C)Cc2ccc(C(F)(F)F)cc2)[C@H](C)CN([C@H](C)CO)C(=O)c2cc(NC(=O)C3CCCCC3)ccc2O1 -50.1 117.8* -1.0 89.4 103.6* 21.8 17.0
C[C@H]1CN([C@@H](C)CO)C(=O)c2cc(NC(=O)CCC(F)(F)F)ccc2O[C@@H]1CN(C)C(=O)NC1CCCCC1 -1.7 63.2 3.9 nt nt nt nt
COc1ccc(S(=O)(=O)Nc2ccc3c(c2)C(=O)N([C@@H](C)CO)C[C@H](C)[C@H](CN(C)S(=O)(=O)c2ccc(Cl)cc2)OCCCC[C@H](C)O3)cc1 -73.2 ? -2.8 107.8* 91.2 21.5 21.0
C[C@H]1CN([C@@H](C)CO)S(=O)(=O)c2ccc(C#CCN(C)C)cc2O[C@@H]1CN(C)C(=O)C1CCC1 1.1 104.8* -3.3 105.6* 94.8 3.3 -9.5
CCCC#Cc1ccc2c(c1)O[C@H](CN(C)Cc1ccc3c(c1)OCO3)[C@H](C)CN([C@@H](C)CO)S2(=O)=O -79.1 128.1* 15.3 ? 112.3* 29.3 104.4*
C[C@@H]1CN([C@H](C)CO)C(=O)c2cc(NC(=O)Nc3ccccc3)ccc2O[C@@H]1CN(C)C(=O)Nc1cccc2ccccc12 -43.2 -28.5 0.4 nt nt nt nt
C[C@@H]1CN([C@H](C)CO)S(=O)(=O)c2ccc(C#CCN(C)C)cc2O[C@H]1CN(C)Cc1ccccc1 -57.7 107.5* -1.9 97.5* 84.2 44.5* 104.2*
CN1C(=O)c2cc(NC(=O)c3ccc(C(F)(F)F)cc3)ccc2OC[C@@H]2O[C@@H](CC(=O)O)CC[C@@H]21 7.3 56.2 3.0 nt nt nt nt
O=C(C[C@@H]1C[C@@H]2c3cc(NC(=O)Nc4ccc(C(F)(F)F)cc4)ccc3O[C@@H]2[C@@H](CO)O1)NCc1ccc(Cl)cc1 -44.7 111.7* nt 108.7* 24.4 -20.7 -0.6
C[C@H](CO)N1C[C@H](C)[C@@H](CN(C)Cc2ccccc2)Oc2ccc(NC(=O)NC3CCCCC3)cc2C1=O 5.8 -8.7 -6.5 nt nt nt nt
Cc1noc(C)c1S(=O)(=O)Nc1ccc2c(c1)C(=O)N([C@H](C)CO)C[C@@H](C)[C@@H](CN(C)C(=O)c1ccncc1)OCCCC[C@@H](C)O2 26.1 59.4 -1.0 nt nt nt nt
C[C@H]1CN([C@@H](C)CO)S(=O)(=O)c2ccc(C3=CCCCC3)cc2O[C@@H]1CN(C)C(=O)Nc1ccc2c(c1)OCO2 -2.5 nt 6.9 nt nt nt nt
O=C(c1cccnc1)N1CC(=O)N2[C@@H](CO)[C@H](c3ccc(-c4cccnc4)cc3)[C@@H]2C1 36.8 nt -3.9 nt nt nt nt
COC(=O)C[C@@H]1C=C[C@H](NS(=O)(=O)c2ccccc2F)[C@@H](CO)O1 12.4 -39.6 nt nt nt nt nt
COc1cccc(S(=O)(=O)N(C)C[C@@H]2Oc3ncccc3C(=O)N([C@H](C)CO)C[C@@H]2C)c1 29.5 8.9 1.9 nt nt nt nt
C[C@H](CO)N1C[C@H](C)[C@H](CN(C)C(=O)Nc2cccc3ccccc23)Oc2ccc(NC(=O)Nc3cccc4ccccc34)cc2CC1=O -10.3 -11.9 -6.9 nt nt nt nt
Cc1ccccc1-c1ccc([C@H]2[C@@H](CO)N3CCCCN(C(=O)c4cccnc4)C[C@H]23)cc1 26.3 99.1* -11.5 97.0* 47.4 17.8 9.4
